Measurements published in PubChem BioAssay (NCATS).
Where “and” joins values, the source holds several entries; their conditions need not be identical. Equal entries are not always repeated. Inconclusive results are not listed. Entries that show only a call come without a potency. Calls of active or inactive are those of the source. Unless noted, the call rests on the fitted dose curve; in most records, active means well fitted curve in the direction sought with a large enough effect; inconclusive means small, poorly fitted or top-dose-only effect, or another doubt; inactive means no such curve, though single readings can be large; an effect the other way counts as inactive or inconclusive.

Experiments:
[1] = Primary qHTS to identify inhibitors of SARS-CoV-2 cell entry (AID 1645846; calls by dose curve; further: nearly all actives have a fitted effect of over 45% in size; further: potency means the concentration at half of the fitted maximal effect); conditions: activity change, negative = inhibition: at 57.1 µM (top of the series) unless noted
Summary of the method: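 HEK293-ACE2 (Expi293F, stable hACE2), 1500 cells/well, o/n 37C; cpd 23 nL pin, 1 h; MLV-PP w/ SARS-CoV-2-S (Wuhan-Hu-1, Δ19 C-term); 48 h 37C; Bright-Glo luminescence; normalized vs S-PP and bald PP.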

Papain (Carica papaya) = Papain (Carica papaya) (UniProt P00784); assay: Primary qHTS assay for inhibitors of the protease papain (AID 1645873);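 further: papain turnover of Z-FR-AMC read as the AMC fluorescence gain over 10 min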; further: potency means the concentration at half of the fitted maximal effect
[2] = Primary qHTS for inhibitors of nuclear receptor binding SET domain protein 2 (NSD2) in an isogenic RCH-ACV NSD2 p.E1099K mutant (9B) (AID 1645876); further: nearly all actives have a fitted effect of over 70% in size; further: potency means the concentration at half of the fitted maximal effect
[3] = Primary qHTS for inhibitors of nuclear receptor binding SET domain protein 2 (NSD2) in an RCH-ACV wild type WT cells (2C) (AID 1645877); further: nearly all actives have a fitted effect of over 70% in size; further: potency means the concentration at half of the fitted maximal effect
[4] = VSVG counterscreen qHTS to identify inhibitors of SARS-CoV-2 cell entry (AID 1645847; calls by dose curve; further: potency means the concentration at half of the fitted maximal effect; nearly all actives have a fitted effect of over 65% in size)
Summary of the method: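 Expi293F/hACE2 cells, overnight plating; cpd 1 h, 37C/5% CO2; + VSV-G PP (MLV pseudotyping), 48 h; supernatant removed, Bright-Glo luciferase read. Norm: VSV-G PP and bald PP wells.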

[5] = biological target: Catechol O-methyltransferase (Homo sapiens) (UniProt P21964); assay: Confirmatory Screen for Target Class Profiling of Small Molecule Inhibitors of Methyltransferases (AID 1745852; calls by dose curve; further: potency means the concentration at half of the fitted maximal effect); conditions: MTase-Glo luminescence, SAH detection, recombinant enzyme; measured here: COMT max response; stronger effect = lower value
[6] = biological target: Guanidinoacetate N-methyltransferase (Homo sapiens) (UniProt Q14353); assay: as above; conditions: MTase-Glo luminescence, SAH detection, recombinant enzyme; activity change, negative = inhibition: at 57.3 µM (top of the series)
[7] = biological target: Nicotinamide N-methyltransferase (Homo sapiens) (UniProt P40261); assay: as above; conditions: MTase-Glo luminescence, SAH detection, recombinant enzyme; measured here: NNMT max response; stronger effect = lower value
[8] = biological target: Phenylethanolamine N-methyltransferase (Homo sapiens) (UniProt P11086); assay: as above; conditions: MTase-Glo luminescence, SAH detection, recombinant enzyme; measured here: PNMT max response; stronger effect = lower value
[9] = biological target: Rap guanine nucleotide exchange factor 3 (Homo sapiens) (UniProt O95398); assay: Confirmatory qHTS for antagonist of cAMP-regulated guanine nucleotide exchange factor 3 (EPAC1) (AID 1645880); further: nearly all actives have a fitted effect of over 55% in size
Summary of the method: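 Nucleotide exchange uses 100 nM EPAC1, 250 nM RAP1B-BODIPY-GDP and 50 uM GDP, with compounds in a concentration-titration series. After 5 min at room temperature, fluorescence (480 nm ex/540 nm em) is read every 5 min for 30 min. Data are normalized to control ATA and DMSO.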

[10] = biological target: Rap guanine nucleotide exchange factor 3 (Homo sapiens) (UniProt O95398); assay: Confirmatory qHTS for agonist of cAMP-regulated guanine nucleotide exchange factor 3 (EPAC1) (AID 1645881);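 further: EPAC1 catalysed release of BODIPY-GDP from Rap1B seen as fluorescence loss; nearly all actives have a fitted effect of over 75% in size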
[11] = biological target: Rap guanine nucleotide exchange factor 4 (Homo sapiens) (UniProt Q8WZA2); assay: Confirmatory qHTS for agonist of cAMP-regulated guanine nucleotide exchange factor 4 (EPAC2) (AID 1645884);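 further: nucleotide exchange releases bodipy-GDP from Rap1 and this lowers its fluorescence; nearly all actives have a fitted effect of over 65% in size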
[12] = biological target: Rap guanine nucleotide exchange factor 4 (Homo sapiens) (UniProt Q8WZA2); assay: Confirmatory qHTS for antagonist of cAMP-regulated guanine nucleotide exchange factor 4 (EPAC2) (AID 1645885); further: nearly all actives have a fitted effect of over 25% in size; further: potency means the concentration at half of the fitted maximal effect
[13] = biological target: Rap guanine nucleotide exchange factor 3 (Homo sapiens) (UniProt O95398); assay: Counterscreen qHTS for antagonist of cAMP-regulated guanine nucleotide exchange factor 3 (EPAC1) (AID 1645888);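 further: fluorescence loss as bound BODIPY-GDP is released from Rap1B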
Summary of the method: (§1)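 Rap1B–BODIPY-GDP (250 nM) with 50 uM GDP; compounds pin-transferred to 9.74 nM–152 uM final (activator) or from 7.32 nM upwards (inhibitor). Fluorescence Ex/Em 480/540 nm read at 5 and 30 min, then after adding cAMP or buffer, at room temperature.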

[14] = biological target: Rap guanine nucleotide exchange factor 3 (Homo sapiens) (UniProt O95398); assay: Counterscreen qHTS for agonist of cAMP-regulated guanine nucleotide exchange factor 3 (EPAC1) (AID 1645889); further: nearly all actives have a fitted effect of over 40% in size
Summary of the method: as §1

[15] = NCATS anti-infectives library activity on HEK293 viability as a counter-qHTS vs the C. elegans viability qHTS (AID 1745854);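 further: HEK293 cells exposed to compounds for 24 hr before the viability read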
Summary of the method: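 HEK293 cells (1,500/well) exposed 24 hr at 37C to 1:5 titrations, up to 41.7 uM final; counter-screen to a C. elegans viability qHTS. Viability by CellTiter-Glo luminescence after 10 min at room temperature; digitonin as control.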

Chain of Rap guanine nucleotide exchange factor 4 (Homo sapiens) (Q8WZA2 whole entry, looked up): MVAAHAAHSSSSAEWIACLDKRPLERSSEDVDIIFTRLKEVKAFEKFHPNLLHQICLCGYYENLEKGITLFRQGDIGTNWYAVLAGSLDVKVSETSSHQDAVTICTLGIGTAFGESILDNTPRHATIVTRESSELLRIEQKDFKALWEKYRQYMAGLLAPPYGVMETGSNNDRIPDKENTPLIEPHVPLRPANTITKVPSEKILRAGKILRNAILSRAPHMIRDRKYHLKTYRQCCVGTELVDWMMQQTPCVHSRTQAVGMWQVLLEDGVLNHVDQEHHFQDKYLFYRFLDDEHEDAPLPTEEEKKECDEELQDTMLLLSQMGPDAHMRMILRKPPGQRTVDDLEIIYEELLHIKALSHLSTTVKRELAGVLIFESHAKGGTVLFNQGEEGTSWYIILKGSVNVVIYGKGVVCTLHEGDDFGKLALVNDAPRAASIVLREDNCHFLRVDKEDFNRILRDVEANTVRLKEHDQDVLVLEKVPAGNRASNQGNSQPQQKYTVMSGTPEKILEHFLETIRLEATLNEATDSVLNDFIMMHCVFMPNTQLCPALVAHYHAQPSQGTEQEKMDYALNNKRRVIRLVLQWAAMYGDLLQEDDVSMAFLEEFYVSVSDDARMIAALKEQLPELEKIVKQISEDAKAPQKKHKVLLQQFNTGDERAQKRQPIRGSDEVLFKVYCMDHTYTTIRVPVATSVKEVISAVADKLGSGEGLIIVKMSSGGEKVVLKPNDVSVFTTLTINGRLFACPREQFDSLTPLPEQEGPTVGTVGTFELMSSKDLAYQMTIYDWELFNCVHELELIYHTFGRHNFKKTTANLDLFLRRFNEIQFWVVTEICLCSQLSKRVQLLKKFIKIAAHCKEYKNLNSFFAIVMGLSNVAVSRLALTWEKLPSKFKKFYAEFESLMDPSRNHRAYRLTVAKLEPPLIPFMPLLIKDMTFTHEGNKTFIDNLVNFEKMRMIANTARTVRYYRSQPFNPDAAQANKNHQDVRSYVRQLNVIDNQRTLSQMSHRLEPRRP
Chain of Rap guanine nucleotide exchange factor 3 (Homo sapiens) (O95398 whole entry, looked up): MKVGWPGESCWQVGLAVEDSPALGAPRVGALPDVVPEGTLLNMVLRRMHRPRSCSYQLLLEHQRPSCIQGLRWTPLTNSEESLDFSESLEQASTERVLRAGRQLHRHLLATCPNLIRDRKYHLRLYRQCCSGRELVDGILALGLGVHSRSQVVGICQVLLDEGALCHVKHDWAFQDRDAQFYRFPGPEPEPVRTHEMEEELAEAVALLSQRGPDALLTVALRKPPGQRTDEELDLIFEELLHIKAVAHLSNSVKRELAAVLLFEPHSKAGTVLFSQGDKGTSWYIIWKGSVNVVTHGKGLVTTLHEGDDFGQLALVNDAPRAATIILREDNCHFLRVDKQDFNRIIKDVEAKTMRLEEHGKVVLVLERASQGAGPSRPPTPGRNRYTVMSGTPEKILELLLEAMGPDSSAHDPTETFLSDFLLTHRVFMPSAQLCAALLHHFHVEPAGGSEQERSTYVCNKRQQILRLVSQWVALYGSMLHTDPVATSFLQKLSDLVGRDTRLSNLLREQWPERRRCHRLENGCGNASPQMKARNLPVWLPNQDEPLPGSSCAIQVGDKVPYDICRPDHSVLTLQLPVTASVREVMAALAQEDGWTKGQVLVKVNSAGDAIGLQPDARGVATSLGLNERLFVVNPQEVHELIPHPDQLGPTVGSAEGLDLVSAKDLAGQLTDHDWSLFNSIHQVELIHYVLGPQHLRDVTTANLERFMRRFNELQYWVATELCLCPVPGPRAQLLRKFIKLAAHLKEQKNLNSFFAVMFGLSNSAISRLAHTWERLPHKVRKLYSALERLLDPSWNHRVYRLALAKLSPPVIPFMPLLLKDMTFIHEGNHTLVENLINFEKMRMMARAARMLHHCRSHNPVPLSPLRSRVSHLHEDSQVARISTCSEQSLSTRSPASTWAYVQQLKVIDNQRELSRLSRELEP
Chain of Papain (Carica papaya) (P00784 whole entry, looked up, the tested form may be a part): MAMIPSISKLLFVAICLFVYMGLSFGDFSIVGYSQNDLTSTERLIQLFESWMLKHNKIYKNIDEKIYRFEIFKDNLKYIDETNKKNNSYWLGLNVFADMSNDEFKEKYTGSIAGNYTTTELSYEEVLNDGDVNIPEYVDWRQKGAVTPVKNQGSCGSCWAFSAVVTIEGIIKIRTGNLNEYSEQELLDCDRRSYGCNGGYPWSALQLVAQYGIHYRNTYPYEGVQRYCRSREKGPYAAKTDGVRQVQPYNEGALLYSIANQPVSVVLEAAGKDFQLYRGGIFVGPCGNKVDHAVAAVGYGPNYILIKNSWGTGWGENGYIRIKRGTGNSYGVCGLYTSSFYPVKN
Chain of Catechol O-methyltransferase (Homo sapiens) (P21964 whole entry, looked up): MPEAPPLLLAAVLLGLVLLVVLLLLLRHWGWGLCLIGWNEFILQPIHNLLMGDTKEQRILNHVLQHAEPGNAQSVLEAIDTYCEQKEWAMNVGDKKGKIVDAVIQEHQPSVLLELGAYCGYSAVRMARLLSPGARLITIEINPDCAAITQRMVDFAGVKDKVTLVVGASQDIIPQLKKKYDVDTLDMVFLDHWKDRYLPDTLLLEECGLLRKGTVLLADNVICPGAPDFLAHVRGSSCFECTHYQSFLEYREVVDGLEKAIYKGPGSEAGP
Chain of Nicotinamide N-methyltransferase (Homo sapiens) (P40261 whole entry, looked up): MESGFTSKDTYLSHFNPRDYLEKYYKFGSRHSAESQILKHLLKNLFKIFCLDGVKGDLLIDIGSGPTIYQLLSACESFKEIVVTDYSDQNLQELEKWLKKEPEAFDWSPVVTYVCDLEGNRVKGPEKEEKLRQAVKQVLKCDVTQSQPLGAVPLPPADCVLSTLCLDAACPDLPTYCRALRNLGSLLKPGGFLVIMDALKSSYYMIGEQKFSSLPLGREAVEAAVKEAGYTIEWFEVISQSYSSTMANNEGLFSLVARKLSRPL
Chain of Phenylethanolamine N-methyltransferase (Homo sapiens) (P11086 whole entry, looked up): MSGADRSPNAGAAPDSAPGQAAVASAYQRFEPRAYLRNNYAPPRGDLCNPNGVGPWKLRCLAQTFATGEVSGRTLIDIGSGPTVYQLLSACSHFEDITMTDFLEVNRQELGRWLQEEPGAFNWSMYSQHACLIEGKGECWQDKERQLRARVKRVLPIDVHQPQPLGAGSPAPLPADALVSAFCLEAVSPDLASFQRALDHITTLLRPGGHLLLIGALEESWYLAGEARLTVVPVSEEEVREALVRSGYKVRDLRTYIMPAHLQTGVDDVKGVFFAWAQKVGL

Q: Which activity change, negative = inhibition [1] does the source give for `CC[C@@]1(O)C(=O)OCc2c1cc1n(c2=O)Cc2cc3ccccc3nc2-1` here?
A: -94.8%

Q: And the Potency (Papain (Carica papaya))?
A: 3.98 µM (active)

Q: What about the Potency [2] of the same compound?
A: 0.0148 µM (active)

Q: And the Potency [3]?
A: 0.0132 µM (active)

Q: For `NC(CCP(=O)(O)O)C(=O)O` (centres undefined), which Potency (Papain (Carica papaya)) is on record?
A: inactive

Q: For `CCC(=O)O[C@@H]1C=C2CCC3C(CCC4(C)C3CC[C@@H]4OC(=O)CC)C2CC1` (some centres undefined), which activity change, negative = inhibition [1] is on record?
A: 4.26%

Q: And the Potency [2]?
A: inactive

Q: Which results are given for `CN1[C@H]2CC(O)C[C@H]1[C@H]1O[C@H]12` (some centres undefined)?
A: activity change, negative = inhibition [1]: 0.905%; Potency [2]: inactive; Potency [3]: inactive

Q: Which Potency [1] does the source give for `Cc1ccc(C(N)=O)cc1Nc1nccc(-c2cn(C(C)C)c3cnccc23)n1` here?
A: 8.91 µM (active)

Q: And the Potency [4]?
A: 2.15 µM (active)

Q: Which activity change, negative = inhibition [1] does the source give for `Cc1[nH]nc2ccc(-c3cncc(OC[C@@H](N)Cc4c[nH]c5ccccc45)c3)cc12` here?
A: -97.4%

Q: And the Potency [2]?
A: 145 nM (active) and 235 nM (active)

Q: What about the Potency [3] of the same compound?
A: 81.7 nM (active) and 132 nM (active)

Q: What about the activity [5] of the same compound?
A: -31.1%

Q: And the Potency [6]?
A: 30.4 µM (active)

Q: What about the activity [7] of the same compound?
A: -70.5%

Q: What about the activity [8] of the same compound?
A: -56.5%

Q: What does the source list for `CC(C)[C@]12O[C@H]1[C@@H]1O[C@]13[C@]1(O[C@H]1C[C@H]1C4=C(CC[C@@]13C)C(=O)OC4)[C@@H]2O`?
A: activity change, negative = inhibition [1]: -93.7%; Potency [2]: 18.3 nM (active) and 23.5 nM (active); Potency [3]: 12.9 nM (active) and 18.6 nM (active)

Q: Which outcome [9] does the source give for `CC1=NN=C(c2ccc(N)cc2)c2cc3c(cc2C1)OCO3` here?
A: inactive

Q: And the outcome [10]?
A: inactive

Q: What about the outcome [11] of the same compound?
A: inactive

Q: What about the Potency [12] of the same compound?
A: inactive

Q: With `c1ccc(CCCN2CCN(CCOC(c3ccccc3)c3ccccc3)CC2)cc1` as the compound, how does the outcome [10] read?
A: inactive

Q: What about the outcome [11] of the same compound?
A: inactive

Q: And the Potency [12]?
A: inactive

Q: And the outcome [13]?
A: inactive

Q: With `Fc1cc(Br)ccc1CBr` as the compound, how does the Potency [2] read?
A: inactive

Q: And the Potency [3]?
A: inactive

Q: With `O=[N+]([O-])c1c2ccccc2cc2ccccc12` as the compound, how does the Potency [3] read?
A: inactive

Q: With `N=c1c2c(-c3ccccc3)c(-c3ccccc3)n(Cc3ccccc3)c2ncn1C1CCC(O)CC1` (centres undefined) as the compound, how does the Potency [2] read?
A: 0.59 µM (active)

Q: What about the Potency [3] of the same compound?
A: 0.263 µM (active)

Q: For `CC1=C(C(=O)O)N2C(=O)[C@@H](N)[C@H]2SC1`, which Potency [2] is on record?
A: inactive

Q: And the Potency [3]?
A: inactive

Q: What does the source list for `Cc1nc(-c2ccc(-c3ccc(C(=O)N4CCc5cc6c(cc54)C4(CCN(C)CC4)CO6)cc3)c(C)c2)no1`?
A: outcome [9]: inactive; outcome [10]: inactive; Potency [12]: inactive

Q: With `CC(N[C@H]1C[C@H]1c1ccccc1)c1ccc2c(c1)OCCO2` (some centres undefined) as the compound, how does the Potency [2] read?
A: inactive

Q: And the Potency [3]?
A: inactive

Q: Which Potency [2] does the source give for `Nc1ccc(N=Nc2ccccc2)cc1` here?
A: 6.11 µM (active)

Q: What about the Potency [3] of the same compound?
A: 6.86 µM (active)

Q: Which results are given for `O=C(O)COc1nc(Cl)c(Cl)cc1Cl`?
A: Potency [2]: inactive; Potency [3]: inactive

Q: Which Potency [2] does the source give for `Nc1ccc(Cl)cc1` here?
A: inactive

Q: What about the Potency [3] of the same compound?
A: inactive

Q: For `CC(O)CN1CCN(CC(=O)[O-])CCN(CC(=O)[O-])CCN(CC(=O)[O-])CC1.[Gd+3]` (centres undefined), which Potency [2] is on record?
A: inactive

Q: What about the Potency [3] of the same compound?
A: inactive

Q: For `O=C(O)CCCOc1ccc(Cl)cc1Cl`, which Potency [2] is on record?
A: inactive

Q: What about the Potency [3] of the same compound?
A: inactive

Q: With `CN[C@@H](C)[C@H](O)c1ccccc1` as the compound, how does the Potency [2] read?
A: inactive

Q: What about the Potency [3] of the same compound?
A: inactive

Q: For `CO/C=C(/C(=O)OC)c1ccccc1Oc1cc(Oc2ccccc2C#N)ncn1`, which Potency [2] is on record?
A: 24.3 µM (active)

Q: And the Potency [3]?
A: 24.3 µM (active)

Q: With `O=[N+]([O-])c1c(Cl)c(Cl)cc(Cl)c1Cl` as the compound, how does the Potency [2] read?
A: inactive

Q: What about the Potency [3] of the same compound?
A: inactive

Q: For `c1cc2ccc3cccc4ccc(c1)c2c34`, which Potency [2] is on record?
A: inactive

Q: And the Potency [3]?
A: inactive

Q: With `O=S(=O)(c1ccc(Cl)cc1)c1ccc(Cl)cc1` as the compound, how does the Potency [2] read?
A: inactive

Q: What about the Potency [3] of the same compound?
A: inactive

Q: Which results are given for `CC(C)(C)NC[C@H](O)c1ccc(O)cc1Cl`?
A: Potency [2]: inactive; Potency [3]: inactive

Q: With `COCCOCCO` as the compound, how does the Potency [3] read?
A: inactive

Q: With `CCC1(CCC(C)C)C(=O)NC(=O)NC1=O` as the compound, how does the Potency [2] read?
A: inactive

Q: And the Potency [3]?
A: inactive

Q: Which Potency [3] does the source give for `O=C(O)c1cc(Oc2ccc(C(F)(F)F)cc2Cl)ccc1[N+](=O)[O-]` here?
A: inactive

Q: Which Potency [2] does the source give for `CCCN(CCC)c1c([N+](=O)[O-])cc(S(N)(=O)=O)cc1[N+](=O)[O-]` here?
A: 9.69 µM (active)

Q: What about the Potency [3] of the same compound?
A: 12.2 µM (active)

Q: And the outcome [10]?
A: inactive

Q: What about the outcome [11] of the same compound?
A: inactive

Q: What about the Potency [12] of the same compound?
A: 89.7 µM (active)

Q: What does the source list for `CCOCCOC(C)=O`?
A: Potency [2]: inactive; Potency [3]: inactive

Q: Which results are given for `CCCCOC(=O)c1ccccc1C(=O)OCc1ccccc1`?
A: outcome [9]: inactive; outcome [10]: inactive; activation [11]: 4.15% [at 17.1 µM] (inactive); outcome [13]: inactive; outcome [14]: inactive

Q: Which results are given for `O=C(O)C(Cl)Cl`?
A: Potency [2]: inactive; Potency [3]: inactive

Q: With `Clc1ccccc1C(c1ccccc1)(c1ccccc1)n1cccn1` as the compound, how does the Potency [2] read?
A: inactive

Q: What about the Potency [3] of the same compound?
A: inactive

Q: Which results are given for `CC(C)NCC(O)c1ccc([N+](=O)[O-])cc1` (centres undefined)?
A: Potency [2]: inactive; Potency [3]: inactive

Q: With `CC(C)N(CCNC(=O)CN1CCCC1=O)C(C)C` as the compound, how does the Potency [2] read?
A: inactive

Q: What about the Potency [3] of the same compound?
A: inactive

Q: For `Nc1ccc(Sc2ccc(N)cc2)cc1`, which Potency [3] is on record?
A: 34.4 µM (active)

Q: What does the source list for `O=C1C(I)=CC(=C(c2cc(I)c(O)c(I)c2)c2ccccc2C(=O)O)C=C1I`?
A: Potency [2]: inactive; Potency [3]: inactive

Q: With `CCNC(=O)C[C@@H]1N=C(c2ccc(Cl)cc2)c2cc(OC)ccc2-n2c(C)nnc21` as the compound, how does the Potency [2] read?
A: 459 nM (active) and 590 nM (active)

Q: What about the Potency [3] of the same compound?
A: 459 nM (active) and 833 nM (active)

Q: And the Potency [15]?
A: inactive
